Records with an inconclusive call do not appear. The source made the active and inactive calls. Unless noted, calls come from the whole dose curve; as a rule, active = well fitted curve in the direction sought with a large enough effect; inconclusive = small, poorly fitted or top-dose-only effect, or another doubt; inactive = no such curve, though single readings can be large; an effect the other way counts as inactive or inconclusive.
Experiments:
[1] = molecular target: Lysosomal acid glucosylceramidase (Homo sapiens) (UniProt P04062); assay: Glucocerebrosidase-p2 (AID 348; in the data active = potency below about 10 µM; note: potency is the fitted concentration of half-maximal effect); details: purified GBA, blue fluorogenic substrate, 40 min
Lysosomal acid glucosylceramidase (Homo sapiens), sequence (P04062 whole entry, looked up): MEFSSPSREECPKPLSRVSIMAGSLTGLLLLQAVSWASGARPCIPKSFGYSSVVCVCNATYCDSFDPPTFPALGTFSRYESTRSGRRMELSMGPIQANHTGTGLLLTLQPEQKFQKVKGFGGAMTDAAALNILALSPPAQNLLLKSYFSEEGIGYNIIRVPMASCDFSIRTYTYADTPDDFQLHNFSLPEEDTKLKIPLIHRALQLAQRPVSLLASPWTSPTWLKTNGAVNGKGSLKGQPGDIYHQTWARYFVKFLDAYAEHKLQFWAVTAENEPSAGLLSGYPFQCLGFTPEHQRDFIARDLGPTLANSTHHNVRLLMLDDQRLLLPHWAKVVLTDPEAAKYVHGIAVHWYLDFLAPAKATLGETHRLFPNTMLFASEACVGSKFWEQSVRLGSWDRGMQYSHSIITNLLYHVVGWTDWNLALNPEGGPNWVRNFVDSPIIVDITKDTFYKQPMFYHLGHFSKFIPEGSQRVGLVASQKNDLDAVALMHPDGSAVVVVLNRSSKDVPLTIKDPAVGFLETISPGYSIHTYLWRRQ
Summary of the method: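 Normal human glucocerebrosidase (0.2 nM) with blue fluorogenic substrate (80 uM final) in citrate/phosphate pH 5.9 with 10mM sodium taurocholate, 0.01% tween-20; 40 min RT, NaOH/glycine stop; fluorescence Ex 365/Em 440; AC50 from a titration from 0.6 nM upwards.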

[2] = molecular target: Cytochrome P450 1A2 (Homo sapiens) (UniProt P05177); assay: p450-cyp1a2 (AID 410; calls by dose curve; note: potency is the fitted concentration of half-maximal effect); details: recombinant CYP1A2, luciferin-ME demethylation, luminescence; series mostly up to 57 µM
Cytochrome P450 1A2 (Homo sapiens), sequence (P05177 whole entry, looked up): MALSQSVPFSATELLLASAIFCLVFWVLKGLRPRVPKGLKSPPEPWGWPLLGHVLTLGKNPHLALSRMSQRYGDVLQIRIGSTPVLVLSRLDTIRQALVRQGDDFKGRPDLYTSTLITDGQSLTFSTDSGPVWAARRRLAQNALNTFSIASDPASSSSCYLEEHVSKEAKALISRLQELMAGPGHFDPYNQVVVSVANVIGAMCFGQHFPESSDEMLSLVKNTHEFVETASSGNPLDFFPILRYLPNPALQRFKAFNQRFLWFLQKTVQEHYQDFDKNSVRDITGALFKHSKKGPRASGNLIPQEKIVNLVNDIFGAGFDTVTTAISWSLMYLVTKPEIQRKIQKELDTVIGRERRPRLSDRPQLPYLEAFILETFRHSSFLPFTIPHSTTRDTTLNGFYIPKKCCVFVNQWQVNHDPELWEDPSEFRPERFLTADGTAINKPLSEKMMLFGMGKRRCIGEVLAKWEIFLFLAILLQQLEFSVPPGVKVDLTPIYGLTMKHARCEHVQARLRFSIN
Summary of the method: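 O-Demethylation of luciferin 6' methyl ether by human CYP1A2 is monitored as luciferase luminescence. Substrate sits at Km (100uM); enzyme is 20nM. Values are scaled to 57 uM furafylline as maximal inhibition.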

[3] = NFAT Signaling Pathway (AID 444; active = well fitted curve in either direction with a large enough effect, not every such curve was filed as active;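 note: carbachol stimulus at about its EC50 of 1 µM final; % is set by controls: 0 for no effect and ±100 for the full control effect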); details: Jurkat NFAT-bla M1, carbachol, beta-lactamase ratio, 5 h; at 7.69 µM (top of the series) unless noted
Summary of the method: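 Read-out: CCF4 FRET ratio (460 nm/530 nm) after 1 h RT dye loading, used for %activity and AC50 from titration series. Cells: Jurkat NFAT-β-lactamase/M1 line, treated with compound plus 1 uM carbachol for 5 h, 37 °C.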

[4] = Stat Signaling Pathway (AID 446; active = well fitted curve in either direction with a large enough effect, not every such curve was filed as active;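 note: ME-180 cervical cancer cells given 40 pM IL-6 alongside compound; SIE-controlled beta-lactamase reporter measured as 460/530 nm FRET emission ratio; % is set by controls: 0 for no effect and ±100 for the full control effect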); details: ME-180 (cervical carcinoma) SIE beta-lactamase reporter, IL-6 stimulated, 5 h; at 7.69 µM (top of the series) unless noted
Summary of the method: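 Overnight-plated ME-180 cells bearing a STAT Inducible Element beta-lactamase reporter; 5 h co-exposure to compound and 40 pM IL-6; values normalized to 300 pM IL-6 and 125 nM JAK inhibitor controls.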

[5] = molecular target: Glucocorticoid receptor (Homo sapiens) (UniProt P04150); assay: GR-GFP Redistribution (AID 450;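 active = compounds whose dose series gives a full or clear partial fitted curve of increased nuclear translocation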; note: potency is the fitted concentration of half-maximal effect); details: U2OS GR-GFP nuclear translocation, laser cytometry, 2 h
Glucocorticoid receptor (Homo sapiens), sequence (P04150 whole entry, looked up, the tested form may be a part): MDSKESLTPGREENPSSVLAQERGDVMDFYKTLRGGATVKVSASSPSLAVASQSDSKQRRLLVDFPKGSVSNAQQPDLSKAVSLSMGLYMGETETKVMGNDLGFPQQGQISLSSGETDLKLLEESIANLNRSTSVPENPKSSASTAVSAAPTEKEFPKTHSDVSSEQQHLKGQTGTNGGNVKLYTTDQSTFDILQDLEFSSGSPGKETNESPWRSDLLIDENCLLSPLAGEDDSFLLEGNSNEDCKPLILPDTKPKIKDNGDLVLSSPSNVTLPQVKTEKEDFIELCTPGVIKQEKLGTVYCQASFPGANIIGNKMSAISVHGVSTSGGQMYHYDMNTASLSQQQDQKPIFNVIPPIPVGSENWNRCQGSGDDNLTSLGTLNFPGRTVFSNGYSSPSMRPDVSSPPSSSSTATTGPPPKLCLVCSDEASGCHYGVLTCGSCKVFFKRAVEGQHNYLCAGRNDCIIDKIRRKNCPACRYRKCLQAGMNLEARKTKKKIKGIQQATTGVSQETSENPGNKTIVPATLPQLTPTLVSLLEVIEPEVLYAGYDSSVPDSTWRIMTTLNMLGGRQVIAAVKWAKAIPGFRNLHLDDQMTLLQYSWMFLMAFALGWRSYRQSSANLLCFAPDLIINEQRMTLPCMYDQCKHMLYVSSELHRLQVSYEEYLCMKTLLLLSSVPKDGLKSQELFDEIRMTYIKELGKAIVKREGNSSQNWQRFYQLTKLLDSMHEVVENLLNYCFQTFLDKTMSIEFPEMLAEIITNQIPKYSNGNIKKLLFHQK

[6] = molecular target: Glucocorticoid receptor (Homo sapiens) (UniProt P04150); assay: GR-EFC Redistribution (AID 451; calls by dose curve; note: potency is the fitted concentration of half-maximal effect); details: CHO-K1 GR-EFC translocation, beta-gal luminescence, 2 h
Summary of the method: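 Translocation of GR-ED fusion to nuclear EA restores b-gal, read by luminescence after 1 h room-temperature detection. Engineered CHO-K1 biosensor cells, 1,000/well, exposed 2 h at 37 C to titrations up to 46 uM final.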

[7] = molecular target: Mitogen-activated protein kinase 10 (Mus musculus) (UniProt Q61831); assay: JNK3 AlphaScreen Assay (AID 530; active = well fitted curve in either direction with a large enough effect, not every such curve was filed as active;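 note: kinase came from lysate of stimulated human HepG2 cells; signal reports phosphorylation of biotinylated GST-cJun 1-79 at Ser73 with 10 µM ATP; % is set by controls: 0 for no effect and ±100 for the full control effect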); details: JNK3 lysate, c-Jun phosphorylation; series mostly up to 57.1 µM
Summary of the method: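 qHTS titrations with 15 min compound pre-incubation before adding ATP (10 uM final). Read-out: AlphaScreen of Ser73-phosphorylated biotin-GST-cJun using HepG2 lysate JNK3 activated by IL-1β and TNFα.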

[8] = molecular target: Cytochrome P450 3A4 (Homo sapiens) (UniProt P08684); assay: qHTS Assay for Inhibitors and Substrates of Cytochrome P450 3A4 (AID 884); details: recombinant CYP3A4, Luciferin-PPXE luminescence; series mostly up to 57.1 µM; note: potency is the fitted concentration of half-maximal effect; nearly all actives have a fitted effect of over 50% in size
Cytochrome P450 3A4 (Homo sapiens), sequence (P08684 whole entry, looked up): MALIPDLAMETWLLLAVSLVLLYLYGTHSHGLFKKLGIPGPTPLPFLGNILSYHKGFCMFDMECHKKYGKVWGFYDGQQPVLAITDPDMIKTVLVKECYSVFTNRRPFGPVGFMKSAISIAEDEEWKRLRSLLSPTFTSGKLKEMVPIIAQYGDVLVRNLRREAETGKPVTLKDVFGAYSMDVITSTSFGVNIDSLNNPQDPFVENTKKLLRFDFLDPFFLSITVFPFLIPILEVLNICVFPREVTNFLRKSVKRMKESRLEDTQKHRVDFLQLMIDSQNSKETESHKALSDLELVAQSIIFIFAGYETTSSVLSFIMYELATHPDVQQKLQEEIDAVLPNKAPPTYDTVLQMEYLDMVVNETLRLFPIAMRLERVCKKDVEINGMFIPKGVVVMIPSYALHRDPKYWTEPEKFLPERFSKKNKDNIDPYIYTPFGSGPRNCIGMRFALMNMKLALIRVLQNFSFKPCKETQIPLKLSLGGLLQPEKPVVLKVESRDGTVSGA
Summary of the method: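 Luminescent readout of luciferin produced by CYP3A4 (20 nM) dealkylation of Luciferin-PPXE, 25 uM (its KM). NADPH-driven reaction ran 60 min at RT after 10 min compound preincubation; data scaled to 57 uM ketoconazole as 100% inhibition.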

[9] = molecular target: Cytochrome P450 3A4 (Homo sapiens) (UniProt P08684); assay: qHTS Assay for Activators of Cytochrome P450 3A4 (AID 885); details: recombinant CYP3A4, Luciferin-PPXE luminescence, 60 min; series mostly up to 57.1 µM; note: nearly all actives have a fitted effect of over 65% in size
Summary of the method: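 Using 20nM recombinant human CYP3A4 in potassium phosphate (200mM), substrate Luciferin-PPXE at 25uM, luminescent luciferin detection followed a 60-min RT NADPH reaction; data scaled to 57 uM ketoconazole.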

[10] = molecular target: Cytochrome P450 2C19 (Homo sapiens) (UniProt P33261); assay: qHTS Assay for Inhibitors and Substrates of Cytochrome P450 2C19 (AID 899); details: recombinant CYP2C19, luciferin-H EGE luminescence; series mostly up to 57.1 µM; note: potency is the fitted concentration of half-maximal effect; nearly all actives have a fitted effect of over 60% in size
Summary of the method: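 Luminescence readout of luciferin formed from 10uM Luciferin-H EGE (KM level) by 5 nM CYP2C19 in 50mM KPO4. 60 min NADPH-driven reaction at 37C after 10 min compound preincubation; data scaled to 57uM ketoconazole inhibition.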

[11] = qHTS Assay for Lipid Storage Modulators (AID 1519; calls by dose curve; for activity change, negative = inhibition: % is set by controls: 0 for no effect and ±100 for the full control effect); details: Drosophila S3 cells, BODIPY lipid droplet/cell ratio, laser cytometry, cells loaded with oleic acid; for activity change, negative = inhibition: at 57.5 µM (top of the series)
Summary of the method: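 Cells seeded at 5,000 per well were treated with compounds over a concentration series and loaded with oleic acid (400 uM, as added). Lipid droplet fluorescence (488 nm excitation, 500-530 nm channel) was read by laser-scanning cytometry and normalized to 20 uM Triacsin C.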

[12] = molecular target: Dual specificity protein kinase CLK4 (Homo sapiens) (UniProt Q9HAZ1); assay: qHTS Assay for Inhibitors of CDC-like Kinase 4 (Kinase-Glo Assay) (AID 1770); details: recombinant Clk4, Kinase-Glo ATP depletion luminescence; series mostly up to 66.7 µM; note: potency is the fitted concentration of half-maximal effect; nearly all actives have a fitted effect of over 65% in size
Dual specificity protein kinase CLK4 (Homo sapiens), sequence (Q9HAZ1 whole entry, looked up): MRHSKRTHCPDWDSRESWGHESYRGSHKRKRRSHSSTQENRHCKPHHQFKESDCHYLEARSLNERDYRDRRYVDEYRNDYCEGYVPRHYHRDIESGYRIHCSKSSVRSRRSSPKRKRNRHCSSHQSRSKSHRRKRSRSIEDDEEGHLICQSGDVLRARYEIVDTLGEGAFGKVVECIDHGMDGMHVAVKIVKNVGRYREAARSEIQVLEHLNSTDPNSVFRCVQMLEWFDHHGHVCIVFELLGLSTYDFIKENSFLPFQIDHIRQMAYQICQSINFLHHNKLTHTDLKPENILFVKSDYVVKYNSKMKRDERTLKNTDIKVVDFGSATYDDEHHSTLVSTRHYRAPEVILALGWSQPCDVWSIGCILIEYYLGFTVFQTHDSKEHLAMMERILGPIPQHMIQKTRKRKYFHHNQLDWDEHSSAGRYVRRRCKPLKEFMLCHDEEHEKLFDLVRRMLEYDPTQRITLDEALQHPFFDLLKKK
Summary of the method: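 Readout: Kinase-Glo luminescence from ATP left after a 4.5 h room-temperature reaction of 25 nM Clk4 with 100 uM RS peptide and 1 uM ATP (final). Buffer: 25 mM Tris pH 7.5, 10 mM MgCl2.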

[13] = molecular target: Ubiquitin carboxyl-terminal hydrolase 1 (Homo sapiens) (UniProt O94782); assay: Inhibitors of USP1/UAF1: Pilot qHTS (AID 504865); details: purified USP1/UAF1, Ub-rhodamine cleavage fluorescence; series mostly up to 54.9 µM;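 note: rhodamine fluorescence freed from ubiquitin-rhodamine substrate followed over time; top concentration of the series differs between compounds; % is set by controls: 0 for no effect and ±100 for the full control effect; nearly all actives have a fitted effect of over 35% in size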
Summary of the method: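 1nM USP1/UAF1 + cpd, 15 min RT; start w/ Ub-Rho 150nM final; kinetic FL 480/540 nm, 6 reads q60 s. Buffer 50mM HEPES pH 7.8, 0.5mM EDTA, 1mM TCEP, 0.01% Tween-20, 0.1 mg/ml BSA.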

[14] = molecular target: Rap guanine nucleotide exchange factor 3 (Homo sapiens) (UniProt O95398); assay: Confirmatory qHTS for antagonist of cAMP-regulated guanine nucleotide exchange factor 3 (EPAC1) (AID 1645880); details: EPAC1 Rap1B-BODIPY-GDP exchange, fluorescence; series mostly up to 115 µM;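 note: plate controls were DMSO only for no effect and full effect of the ATA control for full effect; nearly all actives have a fitted effect of over 55% in size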
Rap guanine nucleotide exchange factor 3 (Homo sapiens), sequence (O95398 whole entry, looked up): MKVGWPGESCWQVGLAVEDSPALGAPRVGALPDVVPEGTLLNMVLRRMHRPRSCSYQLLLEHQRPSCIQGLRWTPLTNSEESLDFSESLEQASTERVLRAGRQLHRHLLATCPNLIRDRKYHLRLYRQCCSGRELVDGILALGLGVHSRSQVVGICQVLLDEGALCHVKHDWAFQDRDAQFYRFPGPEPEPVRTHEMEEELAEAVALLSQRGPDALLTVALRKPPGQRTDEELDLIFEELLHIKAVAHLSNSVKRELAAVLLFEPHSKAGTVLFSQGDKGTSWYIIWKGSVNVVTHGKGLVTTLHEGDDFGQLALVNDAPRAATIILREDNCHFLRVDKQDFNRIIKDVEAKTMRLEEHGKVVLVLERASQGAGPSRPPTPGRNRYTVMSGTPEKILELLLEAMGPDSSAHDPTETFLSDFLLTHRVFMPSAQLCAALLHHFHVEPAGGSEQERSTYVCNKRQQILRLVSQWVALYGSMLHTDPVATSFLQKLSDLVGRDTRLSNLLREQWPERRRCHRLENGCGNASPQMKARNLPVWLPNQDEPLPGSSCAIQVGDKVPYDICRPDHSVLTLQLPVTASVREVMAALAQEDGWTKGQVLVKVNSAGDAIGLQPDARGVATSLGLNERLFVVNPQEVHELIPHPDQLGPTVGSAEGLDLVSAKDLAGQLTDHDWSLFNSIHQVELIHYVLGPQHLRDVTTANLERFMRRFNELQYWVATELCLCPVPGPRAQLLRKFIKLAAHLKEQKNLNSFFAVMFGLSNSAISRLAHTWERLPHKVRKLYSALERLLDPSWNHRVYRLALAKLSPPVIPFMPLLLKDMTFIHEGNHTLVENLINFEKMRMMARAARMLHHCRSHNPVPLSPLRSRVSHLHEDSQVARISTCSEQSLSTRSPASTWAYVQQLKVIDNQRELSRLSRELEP
Summary of the method: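 Released BODIPY-GDP fluoresces less than Rap1-bound BODIPY-GDP; the signal is followed at 480/540 nm at 5-min intervals over 30 min, after 5 min at room temperature. Reactions contain 100 nM EPAC1, 250 nM RAP1B-BODIPY-GDP and 50 uM GDP; results are normalized to ATA and DMSO.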

[15] = molecular target: Rap guanine nucleotide exchange factor 3 (Homo sapiens) (UniProt O95398); assay: Confirmatory qHTS for agonist of cAMP-regulated guanine nucleotide exchange factor 3 (EPAC1) (AID 1645881); details: EPAC1 Rap1B BODIPY-GDP exchange fluorescence; series mostly up to 154 µM;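 note: EPAC1 catalysed release of BODIPY-GDP from Rap1B seen as fluorescence loss; 100% = effect of cAMP agonist control; nearly all actives have a fitted effect of over 75% in size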
[16] = molecular target: Rap guanine nucleotide exchange factor 4 (Homo sapiens) (UniProt Q8WZA2); assay: Confirmatory qHTS for agonist of cAMP-regulated guanine nucleotide exchange factor 4 (EPAC2) (AID 1645884); details: EPAC2 GEF activity, Rap1B-BODIPY-GDP fluorescence; series mostly up to 154 µM;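 note: nucleotide exchange releases bodipy-GDP from Rap1 and this lowers its fluorescence; % is set by controls: 0 for no effect and ±100 for the full control effect; nearly all actives have a fitted effect of over 65% in size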
Rap guanine nucleotide exchange factor 4 (Homo sapiens), sequence (Q8WZA2 whole entry, looked up): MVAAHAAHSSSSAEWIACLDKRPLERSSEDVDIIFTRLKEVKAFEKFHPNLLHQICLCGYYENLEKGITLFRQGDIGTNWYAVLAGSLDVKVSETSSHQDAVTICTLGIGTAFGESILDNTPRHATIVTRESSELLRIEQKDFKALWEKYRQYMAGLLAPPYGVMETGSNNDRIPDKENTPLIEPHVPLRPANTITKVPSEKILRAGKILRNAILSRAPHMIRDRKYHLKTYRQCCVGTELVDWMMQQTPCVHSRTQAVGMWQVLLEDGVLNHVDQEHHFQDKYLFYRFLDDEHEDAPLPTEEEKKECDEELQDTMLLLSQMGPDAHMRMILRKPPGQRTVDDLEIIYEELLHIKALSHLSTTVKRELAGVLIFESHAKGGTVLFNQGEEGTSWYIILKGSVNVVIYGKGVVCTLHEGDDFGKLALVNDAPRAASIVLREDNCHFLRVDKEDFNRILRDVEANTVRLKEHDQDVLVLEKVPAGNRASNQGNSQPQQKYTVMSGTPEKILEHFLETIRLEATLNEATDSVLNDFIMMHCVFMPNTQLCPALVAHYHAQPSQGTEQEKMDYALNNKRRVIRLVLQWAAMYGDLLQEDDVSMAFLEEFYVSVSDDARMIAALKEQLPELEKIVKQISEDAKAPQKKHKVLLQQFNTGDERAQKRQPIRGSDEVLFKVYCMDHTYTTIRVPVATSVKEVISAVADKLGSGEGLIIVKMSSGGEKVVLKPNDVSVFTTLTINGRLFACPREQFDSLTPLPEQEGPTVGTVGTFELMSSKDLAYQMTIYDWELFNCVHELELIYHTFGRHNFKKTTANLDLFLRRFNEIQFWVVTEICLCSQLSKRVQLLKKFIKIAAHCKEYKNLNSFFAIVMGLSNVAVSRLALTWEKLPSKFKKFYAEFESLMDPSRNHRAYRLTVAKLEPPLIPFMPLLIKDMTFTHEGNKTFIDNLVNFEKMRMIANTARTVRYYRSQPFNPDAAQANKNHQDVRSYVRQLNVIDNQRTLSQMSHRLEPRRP

[17] = molecular target: Rap guanine nucleotide exchange factor 4 (Homo sapiens) (UniProt Q8WZA2); assay: Confirmatory qHTS for antagonist of cAMP-regulated guanine nucleotide exchange factor 4 (EPAC2) (AID 1645885); details: EPAC2 Rap1B-BODIPY-GDP exchange fluorescence, biochemical; series mostly up to 114 µM; note: % is set by controls: 0 for no effect and ±100 for the full control effect; nearly all actives have a fitted effect of over 25% in size
[18] = molecular target: 3',5'-cyclic-AMP phosphodiesterase 4B (Homo sapiens) (UniProt Q07343); assay: qHTS Assay for Inhibitors of PDE-IV (AID 607; active = well fitted activation curve with a large enough effect in the main read-out, with a control signal flat, not every such curve was filed as active; note: % of control where 0% means no effect); details: HEK293 ACTOne CNG channel cells, membrane potential fluorescence; series mostly up to 22.9 µM
Summary of the method: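 Live HEK293 cells with a modified cyclic nucleotide-gated (CNG) channel report intracellular cAMP via membrane-potential dye fluorescence (ex 535/em 590 nm). Endogenous PDE-IV was targeted. Compounds were tested at up to 22.9 uM final; RO 20-1724 100 uM served as control.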

[19] = molecular target: Cytochrome P450 2C9 (Homo sapiens) (UniProt P11712); assay: qHTS Assay for Inhibitors and Substrates of Cytochrome P450 2C9 (AID 883); details: recombinant CYP2C9, luciferin-H luminescence, 60 min; series mostly up to 57.1 µM; note: potency is the fitted concentration of half-maximal effect; nearly all actives have a fitted effect of over 60% in size
Summary of the method: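 Luminescent read-out of deoxyluciferin hydroxylation, normalized to 57uM sulphaphenazole (AC100). Reaction: 10nM enzyme, 100uM Luciferin-H (equal to KM), 25mM KPO4, 10 min compound preincubation, then 60 min with NADPH regeneration, both at 37C.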

[20] = molecular target: Cytochrome P450 2D6 (Homo sapiens) (UniProt P10635); assay: qHTS Assay for Inhibitors and Substrates of Cytochrome P450 2D6 (AID 891); details: recombinant CYP2D6, luciferin-ME EGE luminescence; series mostly up to 57.1 µM; note: potency is the fitted concentration of half-maximal effect; nearly all actives have a fitted effect of over 60% in size
Summary of the method: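 Luminescent read-out of luciferin formed by 5 nM human CYP2D6 demethylating 30 uM Luciferin-ME EGE (Km level) over 60 min at room temperature after NADPH regeneration addition. Data normalized to full inhibition by 1.43 uM quinidine.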

[21] = molecular target: Dual specificity protein kinase CLK4 (Homo sapiens) (UniProt Q9HAZ1); assay: qHTS Assay for Inhibitors of CDC-like Kinase 4 (ADP-Glo Assay) (AID 1771); details: recombinant CLK4, ADP-Glo luminescence; series mostly up to 80 µM; note: potency is the fitted concentration of half-maximal effect; nearly all actives have a fitted effect of over 70% in size
Summary of the method: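 Compounds are pin-transferred onto substrate mix (100 uM RS peptide, 1 uM ATP), then 25 nM Clk4 is added. After 1 hr at room temperature, ADP-Glo reagent runs 45 min, detection reagent 30 min, then luminescence is read.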

[22] = molecular target: Dual specificity protein kinase CLK4 (Homo sapiens) (UniProt Q9HAZ1); assay: qHTS Assay for Inhibitors of CDC-like Kinase 4 (ADP-FP Assay) (AID 1795); details: Transcreener ADP fluorescence polarization; series mostly up to 50 µM; note: potency is the fitted concentration of half-maximal effect; nearly all actives have a fitted effect of over 60% in size
Summary of the method: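 FP readout: Orange Transcreener ADP2 tracer (4 nM) plus ADP antibody, read after 30 min at room temperature. Kinase step: 6.25 nM Clk4, 100 uM RS peptide, 1 uM ATP, pH 7.5, 1 h.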

[23] = measured here: cell count channel max response
[24] = measured here: lipid channel max response

COc1ccccc1CNc1ncnc2ccc(-c3ccccc3C#N)cc12
14.7%: max response [11, 24]
inactive: Potency [1] > 11.4 µM | activity change, negative = inhibition [3] 1.75% | activity, negative = inhibition [4] -23% | Potency [5] > 46 µM | Potency [6] > 46 µM | Potency [7] | Potency [9] | activity change, negative = inhibition [11] -1.18% | Potency [13] | Potency [14] | Potency [15] | Potency [16] | Potency [17]
active: Potency [2] 1.26 µM | Potency [8] 3.98 µM | Potency [10] 7.94 µM | Potency [12] 6.31 µM
16.4%: max response [11, 23]

COc1ccc2[nH]cc(CCNc3ncnc4ccc(-c5ccc6c(c5)OCO6)cc34)c2c1
-5.39%: max response [11, 24]
active: Potency [2] 0.631 µM | Potency [19] 126 nM | Potency [8] 2 µM | Potency [20] 2.51 µM | Potency [10] 1.58 µM | Potency [12] 0.316 µM | Potency [21] 282 nM | Potency [22] 70.8 nM
-4.39%: max response [11, 23]
inactive: Potency [1] > 11.4 µM | activity change, negative = inhibition [3] -23.8% | activity, negative = inhibition [4] -24.8% | Potency [6] > 46 µM | Potency [7] | Potency [18] | Potency [9] | activity change, negative = inhibition [11] 2.76% | Potency [13] | Potency [14] | Potency [15] | Potency [16] | Potency [17]
